Results published in PubChem BioAssay (NCATS).
Records with an inconclusive call do not appear. Active and inactive are the calls of the source. Unless noted, calls come from the whole dose curve; as a rule, active = well fitted curve in either direction with a large enough effect (not every such curve was filed as active); inconclusive = small, poorly fitted or top-dose-only effect, or another doubt; inactive = flat fitted curve, though single readings scatter.

What was measured:
[1] = AP1 Signaling Pathway (AID 357); conditions: ME-180 AP-1-bla reporter, EGF-induced, beta-lactamase ratio, 5 h; at 17.2 µM (top of the series) unless noted;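 note: ME-180 reporter cells stimulated with EGF at its EC50 level; % is set by controls: 0 for no effect and ±100 for the full control effect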
Procedure, shortened: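 First, ME-180 AP-1-bla cells were cultured overnight at 37 °C in low-serum Opti-MEM. Next, titrated compounds with EC50 EGF were incubated 5 hours. Finally, CCF4 was added for 2.5 hours and the 460/530 nm ratio recorded.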

[2] = NFAT Signaling Pathway (AID 444); conditions: Jurkat NFAT-bla M1, carbachol, beta-lactamase ratio, 5 h; at 17.2 µM (top of the series) unless noted;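 note: carbachol stimulus at about its EC50 of 1 µM final; % is set by controls: 0 for no effect and ±100 for the full control effect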
Procedure, shortened: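 Jurkat cells with NFAT-driven β-lactamase reporter and co-expressed M1 receptor, stimulated with carbachol (final 1 uM, ~EC50), compound titration, 5 h at 37 °C. CCF4 loaded 1 h at RT; 460/530 nm ratio gave %activity and AC50.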

[3] = Stat Signaling Pathway (AID 446);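 note: ME-180 cervical cancer cells given 40 pM IL-6 alongside compound; SIE-controlled beta-lactamase reporter measured as 460/530 nm FRET emission ratio; % is set by controls: 0 for no effect and ±100 for the full control effect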
Procedure, shortened: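 Emission at 460 and 530 nm (excitation 405 nm) reports SIE-controlled beta-lactamase in ME-180 cells. Cells received compound with 40 pM IL-6 for 5 hrs at 37 C; data scaled between 300 pM IL-6 and 125 nM JAK-inhibitor controls.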

[4] = molecular target: Glucocorticoid receptor (Homo sapiens) (UniProt P04150); experiment: GR-GFP Redistribution (AID 450;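 active = compounds whose dose series gives a full or clear partial fitted curve of increased nuclear translocation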; note: potency is the fitted concentration of half-maximal effect); conditions: U2OS GR-GFP nuclear translocation, laser cytometry, 2 h
Glucocorticoid receptor (Homo sapiens), sequence (P04150 whole entry, looked up): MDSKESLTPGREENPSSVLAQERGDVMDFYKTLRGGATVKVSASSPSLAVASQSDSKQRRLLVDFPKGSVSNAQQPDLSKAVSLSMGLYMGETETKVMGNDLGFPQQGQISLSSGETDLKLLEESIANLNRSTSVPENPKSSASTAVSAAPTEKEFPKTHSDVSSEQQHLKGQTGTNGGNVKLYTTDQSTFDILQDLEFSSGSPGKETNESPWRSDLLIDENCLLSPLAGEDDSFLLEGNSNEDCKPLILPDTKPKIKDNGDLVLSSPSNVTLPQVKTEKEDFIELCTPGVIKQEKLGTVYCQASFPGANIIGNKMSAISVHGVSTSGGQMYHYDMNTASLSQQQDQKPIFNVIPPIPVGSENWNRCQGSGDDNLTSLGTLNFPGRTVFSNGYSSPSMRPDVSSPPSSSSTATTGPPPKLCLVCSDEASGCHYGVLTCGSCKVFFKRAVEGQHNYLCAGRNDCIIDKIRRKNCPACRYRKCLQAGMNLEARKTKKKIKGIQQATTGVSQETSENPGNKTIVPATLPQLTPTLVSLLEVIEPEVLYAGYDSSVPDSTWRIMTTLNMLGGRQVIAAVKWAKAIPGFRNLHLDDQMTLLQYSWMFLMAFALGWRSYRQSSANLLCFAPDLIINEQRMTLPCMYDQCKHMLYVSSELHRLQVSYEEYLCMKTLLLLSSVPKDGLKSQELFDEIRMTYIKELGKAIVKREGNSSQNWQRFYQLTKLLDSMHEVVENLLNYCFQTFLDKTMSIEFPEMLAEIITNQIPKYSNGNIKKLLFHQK

[5] = qHTS Assay for Identification of Small Molecule Agonists for Hypoxia Response Element Signaling Pathway (AID 914; active = well fitted activation curve with a large enough effect in the signal ratio, with a control signal flat, not every such curve was filed as active; the % refers to the signal ratio; note: % of control where 0% means no effect); conditions: ME-180 (cervical carcinoma) HRE-bla reporter, beta-lactamase ratio, CoCl2, 17 h; activation: active compounds read high
Procedure, shortened: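 HRE-bla ME-180 assay for agonist-like enhancement of an EC50 CoCl2 stimulus: 17 h at 37 degrees Celsius, CCF4 for 2.5 h, ratiometric 460/530 nm signal converted to %Activity and fitted to AC50.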

O=C1NCCN2CCCC12 (stereo not given)
inactive: activity change, negative = inhibition [1] 12% | activity change, negative = inhibition [2] -0.485% | outcome [3] | Potency [4] > 20.6 µM | activation [5] 9.17%
